The values that follow come from PubChem BioAssay (Tox21).

Structures are written as SMILES. Results filed as inconclusive are left out. Unmarked numbers belong to inactive results. Calls of active or inactive are those of the source. Calls follow the shape of the dose curve; as a rule, active = well fitted inhibition curve with a large enough effect in the signal ratio in the repeat runs (not every such curve was filed as active); inconclusive = weak or mixed curves; inactive = flat fitted curve, though single readings scatter; the % refers to the signal ratio.
% is scaled to controls: 0 for no effect and ±100 for the full control effect; potency is read from the fitted curve at half-maximal effect.

For this experiment, the target named is Progesterone receptor (Homo sapiens) (UniProt P06401). Description: qHTS assay to identify small molecule antagonists of the progesterone receptor (PR) signaling pathway (AID 1346795). The following applies: PR-UAS-bla HEK293T, beta-lactamase FRET ratio, 16 h; series mostly up to 92.4 µM; activity change, negative = inhibition: at the top concentration. From the text: National Center for Advancing Translational Sciences [NCATS]
Progesterone receptor (Homo sapiens), sequence (P06401 whole entry, looked up): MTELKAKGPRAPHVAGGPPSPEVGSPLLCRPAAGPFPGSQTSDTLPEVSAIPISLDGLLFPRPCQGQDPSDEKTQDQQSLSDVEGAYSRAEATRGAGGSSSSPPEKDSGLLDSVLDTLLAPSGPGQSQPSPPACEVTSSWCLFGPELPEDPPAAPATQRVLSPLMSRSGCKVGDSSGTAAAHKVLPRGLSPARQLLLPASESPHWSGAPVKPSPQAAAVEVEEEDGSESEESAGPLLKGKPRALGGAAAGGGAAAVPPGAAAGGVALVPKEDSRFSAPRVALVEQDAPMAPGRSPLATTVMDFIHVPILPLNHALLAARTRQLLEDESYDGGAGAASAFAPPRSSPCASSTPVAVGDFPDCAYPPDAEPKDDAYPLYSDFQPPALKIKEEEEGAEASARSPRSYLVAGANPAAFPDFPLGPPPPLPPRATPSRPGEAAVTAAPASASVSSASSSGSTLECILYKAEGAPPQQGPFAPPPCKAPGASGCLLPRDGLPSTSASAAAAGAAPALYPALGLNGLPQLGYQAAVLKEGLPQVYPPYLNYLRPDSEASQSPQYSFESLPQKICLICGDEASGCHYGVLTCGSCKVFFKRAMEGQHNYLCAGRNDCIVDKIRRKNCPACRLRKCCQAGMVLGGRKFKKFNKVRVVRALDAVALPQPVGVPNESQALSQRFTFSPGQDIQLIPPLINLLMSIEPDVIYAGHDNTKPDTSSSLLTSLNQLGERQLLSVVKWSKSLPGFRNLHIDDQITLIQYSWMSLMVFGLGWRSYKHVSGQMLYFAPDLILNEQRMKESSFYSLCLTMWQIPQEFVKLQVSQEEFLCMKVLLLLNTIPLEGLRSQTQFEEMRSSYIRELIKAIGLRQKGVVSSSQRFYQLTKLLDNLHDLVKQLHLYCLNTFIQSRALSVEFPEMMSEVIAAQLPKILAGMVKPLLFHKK
NIH Chemical Genomics Center [NCGC]
U.S. Environmental Protection Agency [EPA]
National Institutes of Environmental Health Sciences [NIEHS]
National Toxicology Program [NTP]
U.S. Food and Drug Administration [FDA]
Progesterone receptor (PR), a nuclear hormone receptor, plays an important role in development, metabolic homeostasis and reproduction. […] Endocrine disrupting chemicals (EDCs) and their interactions with steroid hormone receptors like PR causes disruption of normal endocrine function. To identify the compounds that inhibit PR signaling, a PR-UAS-bla GripTite cell line i.e. PR-UAS-bla HEK293T (Invitrogen, Carlsbad, CA, USA) containing a beta-lactamase reporter gene under the control of an Upstream Activator Sequence (UAS) was used to screen Tox21 10K compound library.
Tox21 Assay Protocol Summary:
PR-UAS-bla HEK293T cells were dispensed at 3,000 cells/4 uL of assay medium containing 2% charcoal stripped FBS per well into black wall/clear-bottom 1536-well plates using a Multidrop Combi (ThermoFisher Scientific, Waltham, MA) dispenser. After the assay plates were incubated at a 37C and 5% CO2 for 6 hr, 23 nL of compounds dissolved in DMSO, positive controls or DMSO only was transferred to the assay plate by a Pintool station (Kalypsys, San Diego, CA), followed by addition of 1 uL (1nM as final concentration) of Promegestone (R5020) in assay medium using a BioRAPTR FRD (Flying Reagent Dispenser, Aurora Discovery, San Diego, CA). The plates were incubated at 37C and 5% CO2 for 16 hr. Then 1 uL of LiveBLAzer B/G FRET substrate was added using a FRD. After the plates were incubated at room temperature for 2 hours, fluorescence intensity was measured by an Envision plate reader (PerkinElmer, Shelton, CT).
With `COCc1cnc(C2=NC(C)(C(C)C)C(=O)N2)c(C(=O)O)c1` (stereo not given), the “activity change, negative = inhibition” value was 2.65%.

For `Cc1cccc(C)c1NC1=NCCCS1`, the “activity change, negative = inhibition” value was -1.19% [at 42.5 µM]. With `CC(C)(C#N)C(C)(C)C#N`, the “activity change, negative = inhibition” value was 8.1%. Regarding `CCC1(C2=NCCN2)Cc2ccccc2O1` (stereo not given), the “activity change, negative = inhibition” value was 9.49% [at 42.5 µM]. On to `C=CCc1ccccc1O`, for which the “activity change, negative = inhibition” value is 1.3%.

With `Clc1ccc(Cl)c(Cl)c1`, the Potency entry was “inactive”.

Consider `NC(=O)CF`, for which the “activity change, negative = inhibition” value is 6.11%.

`CCCC[P+](CC)(CCCC)CCCC` (tested in a mixture with another compound): the “activity change, negative = inhibition” value was -1.87%.

`CCN(C(C)=O)c1cccc(-c2ccnc3c(C#N)cnn23)c1`: the “activity change, negative = inhibition” value is -10.3% [at 42.5 µM]. For `CCC(C)Cl` (stereo not given), the “activity change, negative = inhibition” value is 5.8%.

In the case of `CC(CC(C(N)=O)(c1ccccc1)c1ccccc1)N(C)C` (stereo not given), the “activity change, negative = inhibition” value is -0.272% [at 42.5 µM]. `O=CC=O`: the “activity change, negative = inhibition” value is 4.59%. Regarding `Cc1ccccc1`, the “activity change, negative = inhibition” value is 2.34%. Take `CCOC(C(=O)OCCN(C)C)(c1ccccc1)c1ccccc1`: the “activity change, negative = inhibition” value is -13.4% [at 42.5 µM].

`CCCCNC(=O)OCC#CI`: the Potency entry is “inactive”.

As to `C=C(Cl)Cl`, the “activity change, negative = inhibition” value was -2.9%. On to `COP(=O)(OC)OC(Br)C(Cl)(Cl)Br` (stereo not given), for which the Potency result was “inactive”. Regarding `FC(F)OC(F)(F)C(F)Cl` (stereo not given), the “activity change, negative = inhibition” value was 0.854%. Regarding `OC[P+](CO)(CO)CO`, the “activity change, negative = inhibition” value was -9.69%. The same measure, in the same setting: for `CN(C)C(=O)Nc1cccc(OC(=O)NC(C)(C)C)c1` the value was -3.05%; for `CCCCCCCCP(=O)(O)O`, -13.7%; for `COc1ccc(C(O)(c2cncnc2)C2CC2)cc1` (stereo not given), -0.276%.

For the compound `CCC1(CC)C(=O)NC(=O)NC1=O`, the “activity change, negative = inhibition” value was 6.51% [at 42.5 µM]. Same read-out and setting: for `O=C(Cc1ccccc1)c1ccccc1` the value was -8.66%. Consider `CCc1cnc(C2=NC(C)(C(C)C)C(=O)N2)c(C(=O)O)c1` (stereo not given), for which the Potency result was “inactive”.

With `CCCN(CCC)C(=O)Cc1c(-c2ccc(Cl)cc2)nc2ccc(Cl)cn12`, the Potency was 10.6 µM (active). In the case of `CC(Cc1ccccc1)NCc1ccccc1Cl` (stereo not given), the “activity change, negative = inhibition” value was -25.5% [at 42.5 µM].

Take `C[C@H]1O[C@H](OC2[C@@H](O)[C@@H](O)C(O)[C@H](O)[C@H]2O)[C@@H](N)C[C@@H]1N=C(N)C(=O)O` (stereo not given in full): the “activity change, negative = inhibition” value was 0.476%. Take `C=CCSSCC=C`: the “activity change, negative = inhibition” value is 14.2%. As for `C[N+]1(CCF)[C@@H]2CC[C@H]1CC(OC(=O)C(O)(c1ccccc1)c1ccccc1)C2` (stereo not given in full), the “activity change, negative = inhibition” value is 6.54% [at 42.5 µM]. Consider `CC(Oc1cc(Cl)c(Cl)cc1Cl)C(=O)O` (stereo not given), for which the “activity change, negative = inhibition” value is -0.438%. Same read-out and setting: for `CCCCC#N` the value was -0.711%. As for `N#CC(C#N)=Cc1ccc(O)c(O)c1`, the “activity change, negative = inhibition” value is -5.2% [at 42.5 µM].

Turning to `C[C@H]1[C@@H]2Cc3ccc(O)cc3[C@@]1(C)CCN2C`, the “activity change, negative = inhibition” value was 0.544% [at 238 µM]. As for `CN1CC[C@]23c4c5ccc(O)c4O[C@H]2[C@@H](O)C=C[C@H]3[C@H]1C5`, the “activity change, negative = inhibition” value is 1.62%. Same read-out and setting: for `O=C=NC1CCCCC1` the value was 8.24%. Same read-out and setting: in the case of `CCOC(=O)NC(O)C(Cl)(Cl)Cl` (stereo not given) it was 11.8% [at 42.5 µM]; in that of `CCCCOC(=O)CCC(=O)OCCCC`, -1.23%; in that of `CCC1(CCC(C)C)C(=O)NC(=O)NC1=O`, 4.51%.

In the case of `CCC[N+](CCC)(CCC)CCC`, the “activity change, negative = inhibition” value is 4.11%.
